Here are results for 36 compounds from PubChem BioAssay (NCI).

Compounds without any hit were thinned out: in the full panel of roughly 79,000, 15% have a hit. Values without a mark were called inactive. The source made the active and inactive calls. Rule as the data show it: active = growth inhibition above about 70%; inactive = the rest.

The nature of experiment [1]: NCI Yeast Anticancer Drug Screen. Data for the rad50 strain (AID 155).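 Also: 0% = growth of vehicle-only cultures of the same strain.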 The conditions noted are these: S. cerevisiae rad50 strain growth inhibition; at 50.0 µM; active compounds read high. A digest of the protocol:
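A DNA repair-deficient yeast mutant serves as the test organism; compound-induced growth inhibition is calculated against vehicle-treated cells.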

Experiment [2] in a line: NCI Yeast Anticancer Drug Screen. Data for the mec2-1 strain (AID 157). The conditions noted are these: S. cerevisiae mec2-1 strain, at 50.0 µM, active compounds read high. The essentials:
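Yeast mec2-1 mutant treated with compound. Readout: growth inhibition vs vehicle controls.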

Experiment [3] can be described thus: NCI Yeast Anticancer Drug Screen. Data for the sgs1 mgt1 strain (AID 161).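 Also: 0% = growth of cultures given vehicle only.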 The conditions noted are these: S. cerevisiae sgs1 mgt1 strain, at 50.0 µM, active compounds read high. The essentials: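 Genetically altered yeast, compound exposure, growth inhibition relative to vehicle.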
The nature of experiment [4]: NCI Yeast Anticancer Drug Screen. Data for the cln2 rad14 strain (AID 165).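 Also: 0% = growth equal to vehicle treated cultures.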 The conditions noted are these: S. cerevisiae cln2 rad14 strain, at 50.0 µM, active compounds read high. A digest of the protocol:
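cln2 rad14 yeast strain; compound exposure; growth inhibition read vs vehicle controls.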

Experiment [5] can be described thus: NCI Yeast Anticancer Drug Screen. Data for the bub3 strain (AID 167). The conditions noted are these: S. cerevisiae bub3 mutant strain, at 50.0 µM, active compounds read high. A digest of the protocol: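 Inhibition values come from growth of compound-treated mutant yeast normalised to vehicle-treated controls.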
Experiment [6] in a line: NCI Yeast Anticancer Drug Screen. Data for the mlh1 rad18 strain (AID 175). The conditions noted are these: S. cerevisiae mlh1 rad18 strain growth inhibition; at 50.0 µM; active compounds read high. The essentials:
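Yeast w/ defined DNA-repair lesions; compound exposure; growth vs vehicle controls → % inhibition.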

Turning to `CC1N=C(SCc2ccc(Cl)cc2)N2C(C)N=C(SCc3ccc(Cl)cc3)N12` (stereo unspecified), the growth inhibition was -12.7% in experiment [1]; -40% in experiment [2]; 5.8% in experiment [3]; 2.7% in experiment [4]; 5.6% in experiment [5]; -6.95% in experiment [6].

Regarding `O=[N+]([O-])c1cnc(/C=[N+](\[O-])C2CCCCC2)n1CCO`, the growth inhibition in experiment [1] is 3.7%; in experiment [2], 17.6%; in experiment [3] it was -0.3%; in experiment [4] it was 13.7%; in experiment [5], 16.6%; in experiment [6], 9.8%.

For the compound `CC1=C[C@@H]2[C@@H](CC(CO)=C[C@H]3[C@@H]4C(C)(C)[C@]4(OCC(C)C)[C@H](OCC(C)C)[C@@H](C)[C@]23O)C1=O`, the growth inhibition was -13.7% in experiment [1]; -14.2% in experiment [2]; -55.5% in experiment [3]; -0.1% in experiment [4]; -69.2% in experiment [5]; -13.9% in experiment [6].

For the compound `COc1ccc(C)cc1N=NC1C(=O)N(C(=O)CC(=O)Nc2ccccc2OC)N=C1c1ccccc1` (stereo unspecified), the growth inhibition in experiment [1] was 12.8%; in experiment [2], -1.5%; in experiment [3] it was -7.4%; in experiment [4] it was 6.55%; in experiment [5], 2.35%; in experiment [6], 15.3%.

As to `c1cc(N2CCOCC2)ccc1Cc1ccc(N2CCOCC2)cc1`, the growth inhibition was -13.2% in experiment [1]; 0.9% in experiment [2]; -4.1% in experiment [3]; 0.45% in experiment [4]; -17.6% in experiment [5]; -13.1% in experiment [6].

For the compound `COC(=O)N1C(c2ccccc2)C=CC(c2ccccc2)N1C(=O)OC` (stereo unspecified), the growth inhibition was 12.7% in experiment [1]; 11.2% in experiment [2]; 10.2% in experiment [3]; 4.3% in experiment [4]; 17% in experiment [5]; 18.2% in experiment [6].

For the compound `CC(=O)C(CN1CCOCC1)C(C)(C)O` (stereo unspecified), the growth inhibition was 2.9% in experiment [1]; 31.8% in experiment [2]; 15.6% in experiment [3]; -6.35% in experiment [4]; 2.8% in experiment [5]; 12.4% in experiment [6].

In the case of `CSc1cc(Cl)c(C)cc1S(=O)(=O)n1cc[nH]c1=O`, the growth inhibition in experiment [1] is -2.4%; in experiment [2], 1.4%; in experiment [3] it was 3.35%; in experiment [4], -0.05%; in experiment [5], -3.75%; in experiment [6] it was 17.1%.

For `COc1ccc(CCNCCCC2c3ccccc3-c3ccccc32)cc1OC`, the growth inhibition was 28.8% in experiment [1]; -3.4% in experiment [2]; 6.55% in experiment [3]; 12.5% in experiment [4]; -19.1% in experiment [5]; -34.1% in experiment [6].

In the case of `CC(=O)N1C(=O)C(=O)c2cc(Cl)ccc21`, the growth inhibition is -1.85% in experiment [1]; -6.9% in experiment [2]; 3.95% in experiment [3]; -2.1% in experiment [4]; -0.2% in experiment [5]; -1.6% in experiment [6].

Turning to `CN(c1ccc(C(=O)c2ccc(N(C)S(C)(=O)=O)cc2)cc1)S(C)(=O)=O`, the growth inhibition in experiment [1] was -22.6%; in experiment [2], -27.9%; in experiment [3], -8.05%; in experiment [4], -2.35%; in experiment [5], 4.5%; in experiment [6], -6.6%.

`O=[N+]([O-])c1cccc(N=C(c2ccccc2)N(O)c2ccccc2)c1`: the growth inhibition in experiment [1] was 1.8%; in experiment [2] it was -19.2%; in experiment [3], 0.85%; in experiment [4] it was 31.9%; in experiment [5], 10.9%; in experiment [6] it was 15.8%.

Turning to `CCCCN(C)C(=O)C1=C(C)NC(C)=C(C(=O)N(C)CCCC)C1`, the growth inhibition was -1.45% in experiment [1]; -26.4% in experiment [2]; -12.2% in experiment [3]; -20.3% in experiment [4]; -16.2% in experiment [5]; -58% in experiment [6].

Turning to `O=C(OCOC(=O)N1CCOCC1)N1CCOCC1`, the growth inhibition was 2.3% in experiment [1]; -7.25% in experiment [2]; 1% in experiment [3]; 17.6% in experiment [4]; -1.9% in experiment [5]; -5.2% in experiment [6].

Regarding `CCCCCOC(=O)OC(C)CNC(=O)C(C)OC(=O)OCCCCC` (stereo unspecified), the growth inhibition in experiment [1] was -17.4%; in experiment [2], -33.5%; in experiment [3], -12.5%; in experiment [4], -61.4%; in experiment [5] it was -9.5%; in experiment [6], -29.4%.

Take `COc1nc2[nH]c(C)cc(=O)c2c2ccccc12`: the growth inhibition is 16.4% in experiment [1]; 14.8% in experiment [2]; 1.45% in experiment [3]; -26.8% in experiment [4]; -7% in experiment [5]; 2.8% in experiment [6].

Turning to `O=C(OC(CN1CCCCC1)CN1CCCc2ccccc21)C(O)C(O)C(O)(CO)C(=O)OC(CN1CCCCC1)CN1CCCc2ccccc21` (stereo unspecified), the growth inhibition in experiment [1] was 15.4%; in experiment [2], 7.05%; in experiment [3], 43.8%; in experiment [4], 1.8%; in experiment [5] it was 7.95%; in experiment [6] it was 41.1%.

As to `Cc1cccc2nc(-c3ccccn3)n(CCc3ccncc3)c12`, the growth inhibition was 98.8% (active) in experiment [1]; 99.2% (active) in experiment [2]; 99.2% (active) in experiment [3]; 98.1% (active) in experiment [4]; 98.8% (active) in experiment [5]; 98.7% (active) in experiment [6].

As to `COc1ccc2[nH]c3c4c(c(C)cc3c2c1)OC(C)(C)C=C4`, the growth inhibition in experiment [1] was 16.2%; in experiment [2] it was -5.75%; in experiment [3], -4.05%; in experiment [4] it was -43.3%; in experiment [5] it was -16.6%; in experiment [6] it was -6.15%.

On to `CC(C)OC(=O)NC1CCC2CCCCC2C1` (stereo unspecified), for which the growth inhibition is 2.7% in experiment [1]; 11.5% in experiment [2]; -8.3% in experiment [3]; -19.9% in experiment [4]; 15.7% in experiment [5]; -4.75% in experiment [6].

Take `CC1(C)CCC2(CO)C(=C3C=CC4C5(C)CCC(O)C(C)(CO)C5CCC4(C)C3(C)CC2O)C1` (stereo unspecified): the growth inhibition in experiment [1] was 0.45%; in experiment [2] it was -31.8%; in experiment [3], -0.75%; in experiment [4], -3.35%; in experiment [5], -9.5%; in experiment [6] it was 11.4%.

For `CN(C)C(N)=Nc1ncnc2ccccc12`, the growth inhibition is -14.6% in experiment [1]; 15.2% in experiment [2]; 0.45% in experiment [3]; 15.7% in experiment [4]; -5.85% in experiment [5]; -1.8% in experiment [6].

As to `CC1=C(C(=O)NCc2ccccc2)C(c2cccc([N+](=O)[O-])c2)C(C(=O)NCc2ccccc2)=C(C)N1`, the growth inhibition in experiment [1] is 19.6%; in experiment [2], 17.2%; in experiment [3], 9.05%; in experiment [4], 22.7%; in experiment [5] it was 19.2%; in experiment [6] it was 33.7%.

As to `CCOC(=O)C/C(C)=N\NC(N)=O`, the growth inhibition is 38.2% in experiment [1]; 42.5% in experiment [2]; 44.8% in experiment [3]; 18.2% in experiment [4]; 26.1% in experiment [5]; 42.8% in experiment [6].

Turning to `Nc1ccccc1N`, the growth inhibition in experiment [1] is -7.9%; in experiment [2] it was -13.3%; in experiment [3], 14.4%; in experiment [4] it was -4.5%; in experiment [5] it was -29.9%; in experiment [6], -0.35%.

`COc1ccc(C2N(NC(=O)c3ccncc3)C(=O)CS2(=O)=O)cc1F` (stereo unspecified): the growth inhibition is -3.95% in experiment [1]; -12.6% in experiment [2]; -11.8% in experiment [3]; -1.55% in experiment [4]; 0.75% in experiment [5]; 0.95% in experiment [6].

As to `Oc1c(O)c(O)c(O)c(O)c1O`, the growth inhibition in experiment [1] was -5.3%; in experiment [2], 4.15%; in experiment [3] it was 7.45%; in experiment [4], -13.9%; in experiment [5] it was -0.45%; in experiment [6] it was -3%.

In the case of `CSc1nnc(SC)s1`, the growth inhibition in experiment [1] is -3.3%; in experiment [2], -22.6%; in experiment [3] it was -18.8%; in experiment [4], 22.9%; in experiment [5], 1.4%; in experiment [6], -9.35%.

As for `CC(=O)N(C)c1ccc(O)cc1`, the growth inhibition in experiment [1] is 14.6%; in experiment [2], -16.1%; in experiment [3], -16.1%; in experiment [4], -18.6%; in experiment [5], -8.9%; in experiment [6] it was 9.2%.

For `OC1(CSc2ccccc2)CCCCC1`, the growth inhibition is 11.1% in experiment [1]; 22.2% in experiment [2]; 14.5% in experiment [3]; 1% in experiment [4]; -10.7% in experiment [5]; -33% in experiment [6].

For `CCCCCCCCCCCCCCCC(=O)OCC1OC(OC(=O)CCCCCCCCCCCCCCC)C(OC(=O)CCCCCCCCCCCCCCC)C(OC(=O)CCCCCCCCCCCCCCC)C1OC(=O)CCCCCCCCCCCCCCC` (stereo unspecified), the growth inhibition was -19.8% in experiment [1]; -25.8% in experiment [2]; -19.9% in experiment [3]; -7.05% in experiment [4]; -24.7% in experiment [5]; -14.8% in experiment [6].

As to `COc1cc(-c2cc(CCC(=O)Nc3ccccc3[N+](=O)[O-])n(-c3ccc([N+](=O)[O-])cc3[N+](=O)[O-])n2)ccc1O`, the growth inhibition in experiment [1] was -5.2%; in experiment [2], -5.5%; in experiment [3], -42.7%; in experiment [4] it was 31.8%; in experiment [5] it was -4.65%; in experiment [6] it was -27.7%.

Take `[O-]c1c[n+](-c2ccc3c(c2)OCO3)no1`: the growth inhibition in experiment [1] is 3.2%; in experiment [2], -3.25%; in experiment [3], -0.25%; in experiment [4] it was -16.4%; in experiment [5], 7.3%; in experiment [6], 13.7%.

With `[NH-]c1ncnc2c1N=C[N+]2=CC=CCO`, the growth inhibition in experiment [1] is -1.6%; in experiment [2] it was -17%; in experiment [3] it was -19.7%; in experiment [4], -7.6%; in experiment [5] it was -28.4%; in experiment [6], -10.7%.

In the case of `O=C(Nc1nc(C23CC4CC(CC(C4)C2)C3)cs1)c1cc2cc([N+](=O)[O-])ccc2oc1=O`, the growth inhibition is -12.7% in experiment [1]; -31.5% in experiment [2]; -14.8% in experiment [3]; -34.7% in experiment [4]; -15.2% in experiment [5]; -10.8% in experiment [6].

Regarding `CC(=O)Nc1ccc(S(=O)(=O)Oc2noc3ccc(Br)cc23)cc1`, the growth inhibition in experiment [1] was -8.35%; in experiment [2] it was -8.05%; in experiment [3], -23%; in experiment [4], -4.5%; in experiment [5], -3.95%; in experiment [6], 2.4%.
